Measurements: the supplement of paper PMC3334620
The full ranking holds about 33,000 sequences; the median of “E-score (-0.5 to 0.5)” is about -0.013, and the highest 2% start at about 0.3. This is one part of a sample in which the highest values are shown more often than they occur.

Molecular target: T1, Msn1 (UniProt P22148)
T1 sequence: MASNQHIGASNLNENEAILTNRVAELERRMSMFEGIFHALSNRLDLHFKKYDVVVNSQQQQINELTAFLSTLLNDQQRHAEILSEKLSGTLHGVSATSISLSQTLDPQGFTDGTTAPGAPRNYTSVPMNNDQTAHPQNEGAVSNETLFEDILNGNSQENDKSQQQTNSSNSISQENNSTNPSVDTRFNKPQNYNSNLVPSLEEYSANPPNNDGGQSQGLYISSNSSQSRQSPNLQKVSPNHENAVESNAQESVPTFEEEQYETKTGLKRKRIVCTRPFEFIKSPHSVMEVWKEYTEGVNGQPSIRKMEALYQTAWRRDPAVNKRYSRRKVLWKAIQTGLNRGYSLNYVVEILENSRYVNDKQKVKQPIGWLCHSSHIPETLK
Assay: PBM E-score (8-mer binding enrichment) (E-score (-0.5 to 0.5)); higher = stronger / more preferred TF binding
Details: protein concentration: 200 nM; construct: GST-full length
Procedure: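 Universal 'all 10-mer' protein binding microarrays (Agilent AMADID 015681) probed with GST-tagged S. cerevisiae TFs (full-length or DBD) made by in vitro transcription/translation (PURExpress), about 100-200 nM. Bound TF was detected with fluorescent anti-GST. Each ungapped 8-mer (which stands for itself and its reverse complement) is scored by the PBM enrichment score (E-score), a modified Wilcoxon-Mann-Whitney statistic from -0.5 to +0.5, computed with the Universal PBM Analysis Suite. Scale: above 0.35 generally sequence-specific binding.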

Sequence	PBM E-score
ATGACAAT	0.365
CTTCACTA	-0.0698
ATACAAAG	0.254
CCTTGTCA	0.0263
AGACAAAA	0.437
ATGTACAT	0.324
AATGTACC	0.311
ATCCCACA	-0.141
TACATCTA	0.105
ACCTAAAA	0.0426
CTTTGCTA	-0.0573
ATTTGCGC	0.104
AAGCTAAA	0.12
TATGTGAA	-0.121
AACGGACG	0.0165
TTCCTAAA	0.0739
TATGAGAA	0.0684
GGCAGACA	0.079
CGACAATC	0.113
GGAGAACA	0.0888
CGACAAAC	0.36
AGGATGTA	-0.0489
GGTGGATA	0.0155
AACATCCC	0.0693
CCTGGACC	0.0101

Sequence	PBM E-score
AGGACTAC	-0.122
AGGTCCTC	-0.119
AGCCTACA	-0.135
ACACATAG	0.0311
CGGACAAG	0.418
AAAAAAGC	-0.0879
CGTACAAG	0.0872
GATACAAA	0.313
AAGTACGA	0.133
CTACCTCC	-0.0369
AGTCACAA	0.114
AGAACAAT	0.0106
GCACAGGA	0.0138
GTGACGAA	-0.0509
ATAAGGAT	0.161
TACGACAA	0.352
AATAACTC	0.00363
GCAGGGAC	0.163
GAGAGTTA	-0.0018
GCCTTCCA	-0.367
AAAGTCGT	0.223
AAGCGAGC	-0.0286
GGCCGAAC	-0.239
CGCTTGTC	0.345
GACATTTA	0.474

Sequence	PBM E-score
CAGTCCTA	0.0807
CCCTGCAG	-0.245
AGGCATGA	-0.183
CGGACCAC	-0.0995
AGGTACAC	0.139
GCAACCGC	0.0753
AAGGGGAC	0.101
CGTAAGTA	0.0282
CTACAAAC	-0.0616
GTGTACAA	0.32
TTCGACAA	0.191
AAGATGTC	0.252
TTGGAAAA	0.0431
CACCAACG	0.185
GTGAGGCA	-0.0279
GCATAAAA	0.128
GACATGTA	0.424
ACAGCCGA	-0.16
ACAAAAAG	0.216
ATGATCTG	0.0873
AGCGCGTG	-0.133
CCTGTCTC	-0.0622
ATGTCCGG	0.457
TAGGTGAA	0.0103
ATAGTCTA	-0.0808

Sequence	PBM E-score
GCGGGATA	0.0848
GAGGGACC	-0.268
GTGTCATA	0.292
ACGAGTAT	-0.134
ATACGACA	0.133
AATGTCAT	0.46
GAAGACCA	-0.102
CGTATGGC	0.0738
AATTGGAT	0.157
GATTTGGC	-0.221
AAAAATGA	0.143
ATCGTGCG	0.306
CCTCCTGA	-0.153
ACATGTCG	0.311
CTATGGAC	0.257
CAGGACCA	-0.0434
ATGTGACA	0.305
CCCGTAAG	-0.117
ATCGCGTA	-0.176
ACTGTTAC	-0.0545
CCGTCCTA	-0.0332
ACACATTA	0.0185
AAGTGTCT	0.257
CGAGAGTC	-0.131
CAAGGGCG	-0.191

Sequence	PBM E-score
GCGTCTGA	-0.101
ATTGTCAC	0.297
CCATGGAG	-0.119
ACCTTCTG	-0.0438
GTCCGACA	0.322
AGAGACAT	0.43
TCGGACAA	0.457
ACGAGCTG	0.0278
ATCGCCTC	-0.0571
ACAAGTCG	0.0205
ATTAGAGA	0.00489
GCGGGACA	0.359
TATATGCA	0.102
AGAGGTTG	-0.182
ATGACACG	0.214
GCGGACCA	0.0483
ATCCGGGA	-0.0993
AAATTGTA	0.222
CTTCCAGA	-0.0473
TATAGACA	0.405
GAGCCCTC	-0.318
AAGACAAG	0.343
CTTGTGTC	0.304
CCGAACCC	-0.146
ACAAACTG	0.158

Sequence	PBM E-score
AGTCAGAA	-0.0729
CGACATAA	0.286
CGGACCTA	0.00062
CTTGGAGA	-0.00816
ATTTGGAG	-0.0358
GGGTCCAA	-0.104
ATTTTGTA	0.209
AAACGAGC	-0.0279
ACTAGCGA	0.0418
GAGGACCC	-0.218
TCAAGACA	0.247
AACAAGCC	0.0265
GCCTACCA	-0.174
CAGGACAA	0.481
AGCTGGTC	-0.0428
CCGCCAGG	-0.117
CCAAGGGC	-0.126
AGCATGTA	0.0635
GGTGGACA	0.325
CTGAGACA	0.319
GTGACAAA	0.423
GGGGACAA	0.456
CCTGTCCA	0.156
ATCCTAAA	-0.0285
AGGGTTTG	-0.0242

Sequence	PBM E-score
TAGCAAAA	0.124
ACGACAAC	0.227
ATGTCCCA	0.485
GATTGTGC	-0.0365
CGAGACAC	0.183
GACATAAA	0.44
GTACGAAA	0.249
GTCCCACA	0.319
ATTATAAG	0.103
CAGCCTAC	-0.125
ATGTCCAC	0.446
ATATTCCG	0.321
GTTTAGCA	0.0757
CCGCTGAG	0.00458
AGTAGGCA	-0.07
ACCCTGAG	-0.0157
AATACCTG	-0.0275
CGAGCTAG	-0.0663
GGGTACAA	0.198
CTTGTTAA	-0.0116
TCCTCTAA	-0.0667
ATTCGTCG	0.0922
